# Substitutions are numbered along the chain they refer to.
# Columns and labels:
# Test in all cases: PBM; 200 nM protein, PBS
# Details in all cases: dsDNA, one strand shown
# SHOX [1] = biological target: SHOX (Homo sapiens, UniProt O15266 103-189)
# PAX4 [2] = biological target: T1, PAX4 (Homo sapiens, UniProt O43316 9-242, R200K)
# T1 sequence: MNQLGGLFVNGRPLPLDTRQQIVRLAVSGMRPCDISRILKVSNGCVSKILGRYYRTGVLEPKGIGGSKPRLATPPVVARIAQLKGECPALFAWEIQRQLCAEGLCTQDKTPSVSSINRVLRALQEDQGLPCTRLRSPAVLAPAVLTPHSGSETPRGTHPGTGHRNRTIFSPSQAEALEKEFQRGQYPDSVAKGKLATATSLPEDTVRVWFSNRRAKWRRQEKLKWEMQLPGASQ
# PAX4 [3] = biological target: T2, PAX4 (Homo sapiens, UniProt O43316 9-242)
# T2 sequence: T1 sequence with K192R
# ALX3 [4] = biological target: ALX3 (Homo sapiens, UniProt O95076 139-225, N203Q)
# PAX4 [5] = biological target: T3, PAX4 (Homo sapiens, UniProt O43316 9-242, R200Q)
# T3 sequence: T1 sequence with K192Q
# SHOX [6] = biological target: SHOX (Homo sapiens, UniProt O15266 103-189, R173C)
# PAX4 [7] = biological target: T4, PAX4 (Homo sapiens, UniProt O43316 9-242, F177V)
# T4 sequence: T1 sequence with F169V, K192R
# ALX3 [8] = biological target: ALX3 (Homo sapiens, UniProt O95076 139-225)
# PAX4 [9] = biological target: T5, PAX4 (Homo sapiens, UniProt O43316 9-242, F177Y)
# T5 sequence: T1 sequence with F169Y, K192R
# ALX3 [10] = biological target: ALX3 (Homo sapiens, UniProt O95076 139-225, L168Q)
# ALX3 [11] = biological target: ALX3 (Homo sapiens, UniProt O95076 139-225, L168V)
# PAX4 [12] = biological target: T6, PAX4 (Homo sapiens, UniProt O43316 9-242, R227W)
# T6 sequence: T1 sequence with K192R, R219W
# ALX3 [13] = biological target: ALX3 (Homo sapiens, UniProt O95076 139-225, N203S)
# HOXC10 [14] = biological target: HOXC10 (Homo sapiens, UniProt Q9NYD6 254-340)
# HOXC10 [15] = biological target: HOXC10 (Homo sapiens, UniProt Q9NYD6 254-340, K271E)
# NKX3-2 [16] = biological target: NKX3-2 (Homo sapiens, UniProt P78367 192-278, P234S)
# NKX3-2 [17] = biological target: NKX3-2 (Homo sapiens, UniProt P78367 192-278)
# HOXA2 [18] = biological target: HOXA2 (Homo sapiens, UniProt O43364 129-215, R185T)
# HOXA2 [19] = biological target: HOXA2 (Homo sapiens, UniProt O43364 129-215, R185K)
# HOXA2 [20] = biological target: HOXA2 (Homo sapiens, UniProt O43364 129-215, Y150S)
# HOXA2 [21] = biological target: HOXA2 (Homo sapiens, UniProt O43364 129-215)
# MSX2 [22] = biological target: MSX2 (Homo sapiens, UniProt P35548 130-214, R199I)
# ALX1 [23] = biological target: ALX1 (Homo sapiens, UniProt Q15699 118-204, L144V)
# ALX1 [24] = biological target: ALX1 (Homo sapiens, UniProt Q15699 118-204, L144R)
# MSX2 [25] = biological target: MSX2 (Homo sapiens, UniProt P35548 130-214)
# MSX2 [26] = biological target: MSX2 (Homo sapiens, UniProt P35548 130-214, F161Y)
# ALX1 [27] = biological target: ALX1 (Homo sapiens, UniProt Q15699 118-204)
# Sequence of ALX1 (Homo sapiens, UniProt Q15699 118-204) (Q15699 118-204): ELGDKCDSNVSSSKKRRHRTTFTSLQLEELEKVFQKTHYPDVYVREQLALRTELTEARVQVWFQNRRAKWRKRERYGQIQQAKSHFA
# Sequence of SHOX (Homo sapiens, UniProt O15266 103-189) (O15266 103-189): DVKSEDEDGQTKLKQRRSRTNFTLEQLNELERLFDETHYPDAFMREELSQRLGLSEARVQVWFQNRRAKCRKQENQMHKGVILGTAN
# Sequence of ALX3 (Homo sapiens, UniProt O95076 139-225, L168Q) (O95076 139-225 L168Q): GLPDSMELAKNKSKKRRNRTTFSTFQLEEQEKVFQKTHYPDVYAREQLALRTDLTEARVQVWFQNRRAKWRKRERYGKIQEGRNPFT
# Sequence of ALX3 (Homo sapiens, UniProt O95076 139-225, N203S) (O95076 139-225 N203S): as the sequence (O95076 139-225 L168Q) above, with Q30L, N65S counted along it
# Sequence of ALX3 (Homo sapiens, UniProt O95076 139-225) (O95076 139-225): as the sequence (O95076 139-225 L168Q) above, with Q30L counted along it
# Sequence of ALX3 (Homo sapiens, UniProt O95076 139-225, N203Q) (O95076 139-225 N203Q): as the sequence (O95076 139-225 L168Q) above, with Q30L, N65Q counted along it
# Sequence of ALX3 (Homo sapiens, UniProt O95076 139-225, L168V) (O95076 139-225 L168V): as the sequence (O95076 139-225 L168Q) above, with Q30V counted along it
# Sequence of SHOX (Homo sapiens, UniProt O15266 103-189, R173C) (O15266 103-189 R173C): as the sequence (O15266 103-189) above, with R71C counted along it
# Sequence of ALX1 (Homo sapiens, UniProt Q15699 118-204, L144V) (Q15699 118-204 L144V): as the sequence (Q15699 118-204) above, with L27V counted along it
# Sequence of HOXA2 (Homo sapiens, UniProt O43364 129-215, R185T) (O43364 129-215 R185T): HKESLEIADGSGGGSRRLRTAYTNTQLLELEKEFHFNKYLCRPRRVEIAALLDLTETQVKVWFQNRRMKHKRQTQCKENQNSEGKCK
# Sequence of HOXA2 (Homo sapiens, UniProt O43364 129-215, R185K) (O43364 129-215 R185K): as the sequence (O43364 129-215 R185T) above, with T57K counted along it
# Sequence of HOXC10 (Homo sapiens, UniProt Q9NYD6 254-340, K271E) (Q9NYD6 254-340 K271E): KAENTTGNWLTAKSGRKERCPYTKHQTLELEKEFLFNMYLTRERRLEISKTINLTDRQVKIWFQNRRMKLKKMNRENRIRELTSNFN
# Sequence of MSX2 (Homo sapiens, UniProt P35548 130-214, F161Y) (P35548 130-214 F161Y): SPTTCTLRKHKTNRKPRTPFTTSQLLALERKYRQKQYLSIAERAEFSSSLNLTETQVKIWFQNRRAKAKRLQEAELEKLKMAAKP
# Sequence of HOXA2 (Homo sapiens, UniProt O43364 129-215) (O43364 129-215): as the sequence (O43364 129-215 R185T) above, with T57R counted along it
# Sequence of HOXC10 (Homo sapiens, UniProt Q9NYD6 254-340) (Q9NYD6 254-340): as the sequence (Q9NYD6 254-340 K271E) above, with E18K counted along it
# Sequence of ALX1 (Homo sapiens, UniProt Q15699 118-204, L144R) (Q15699 118-204 L144R): as the sequence (Q15699 118-204) above, with L27R counted along it
# Sequence of HOXA2 (Homo sapiens, UniProt O43364 129-215, Y150S) (O43364 129-215 Y150S): as the sequence (O43364 129-215 R185T) above, with Y22S, T57R counted along it
# Sequence of MSX2 (Homo sapiens, UniProt P35548 130-214, R199I) (P35548 130-214 R199I): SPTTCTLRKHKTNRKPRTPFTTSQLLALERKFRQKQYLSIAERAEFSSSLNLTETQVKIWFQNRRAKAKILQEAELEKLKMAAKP
# Sequence of MSX2 (Homo sapiens, UniProt P35548 130-214) (P35548 130-214): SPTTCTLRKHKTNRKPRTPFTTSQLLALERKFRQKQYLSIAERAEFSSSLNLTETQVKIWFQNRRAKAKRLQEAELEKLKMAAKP
# Sequence of NKX3-2 (Homo sapiens, UniProt P78367 192-278) (P78367 192-278): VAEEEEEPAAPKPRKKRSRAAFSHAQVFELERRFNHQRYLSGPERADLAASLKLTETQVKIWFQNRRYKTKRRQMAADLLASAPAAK
# Sequence of NKX3-2 (Homo sapiens, UniProt P78367 192-278, P234S) (P78367 192-278 P234S): as the sequence (P78367 192-278) above, with P43S counted along it
sequence,measurement,setting,value
CGCCGAGC,binding signal,SHOX [1],"7.14 upbm affinity estimate (log intensity, higher = more binding, comparable within an allelic series)"
same,binding signal,PAX4 [2],"9.36 upbm affinity estimate (log intensity, higher = more binding, comparable within an allelic series)"
same,binding signal,PAX4 [3],"9.47 upbm affinity estimate (log intensity, higher = more binding, comparable within an allelic series)"
same,binding signal,ALX3 [4],"7.72 upbm affinity estimate (log intensity, higher = more binding, comparable within an allelic series)"
same,binding signal,PAX4 [5],"9.48 upbm affinity estimate (log intensity, higher = more binding, comparable within an allelic series)"
same,binding signal,SHOX [6],"7.23 upbm affinity estimate (log intensity, higher = more binding, comparable within an allelic series)"
same,binding signal,PAX4 [7],"9.31 upbm affinity estimate (log intensity, higher = more binding, comparable within an allelic series)"
same,binding signal,ALX3 [8],"7.76 upbm affinity estimate (log intensity, higher = more binding, comparable within an allelic series)"
same,binding signal,PAX4 [9],"9.32 upbm affinity estimate (log intensity, higher = more binding, comparable within an allelic series)"
same,binding signal,ALX3 [10],"7.81 upbm affinity estimate (log intensity, higher = more binding, comparable within an allelic series)"
same,binding signal,ALX3 [11],"7.74 upbm affinity estimate (log intensity, higher = more binding, comparable within an allelic series)"
same,binding signal,PAX4 [12],"9.41 upbm affinity estimate (log intensity, higher = more binding, comparable within an allelic series)"
same,binding signal,ALX3 [13],"7.79 upbm affinity estimate (log intensity, higher = more binding, comparable within an allelic series)"
ACGGGGCC,binding signal,SHOX [1],"7.07 upbm affinity estimate (log intensity, higher = more binding, comparable within an allelic series)"
same,binding signal,HOXC10 [14],"10.1 upbm affinity estimate (log intensity, higher = more binding, comparable within an allelic series)"
same,binding signal,SHOX [6],"7.17 upbm affinity estimate (log intensity, higher = more binding, comparable within an allelic series)"
same,binding signal,HOXC10 [15],"10.1 upbm affinity estimate (log intensity, higher = more binding, comparable within an allelic series)"
same,binding signal,NKX3-2 [16],"10.8 upbm affinity estimate (log intensity, higher = more binding, comparable within an allelic series)"
same,binding signal,NKX3-2 [17],"10.8 upbm affinity estimate (log intensity, higher = more binding, comparable within an allelic series)"
CGCCGGCG,binding signal,SHOX [1],"7.07 upbm affinity estimate (log intensity, higher = more binding, comparable within an allelic series)"
same,binding signal,HOXA2 [18],"7.18 upbm affinity estimate (log intensity, higher = more binding, comparable within an allelic series)"
same,binding signal,ALX3 [4],"7.92 upbm affinity estimate (log intensity, higher = more binding, comparable within an allelic series)"
same,binding signal,SHOX [6],"7.15 upbm affinity estimate (log intensity, higher = more binding, comparable within an allelic series)"
same,binding signal,HOXA2 [19],"10.2 upbm affinity estimate (log intensity, higher = more binding, comparable within an allelic series)"
same,binding signal,ALX3 [8],"7.79 upbm affinity estimate (log intensity, higher = more binding, comparable within an allelic series)"
same,binding signal,ALX3 [10],"7.73 upbm affinity estimate (log intensity, higher = more binding, comparable within an allelic series)"
same,binding signal,ALX3 [11],"7.68 upbm affinity estimate (log intensity, higher = more binding, comparable within an allelic series)"
same,binding signal,HOXA2 [20],"10.3 upbm affinity estimate (log intensity, higher = more binding, comparable within an allelic series)"
same,binding signal,ALX3 [13],"8.03 upbm affinity estimate (log intensity, higher = more binding, comparable within an allelic series)"
same,binding signal,HOXA2 [21],"7.22 upbm affinity estimate (log intensity, higher = more binding, comparable within an allelic series)"
ACAAATTA,binding signal,SHOX [1],"11.4 upbm affinity estimate (log intensity, higher = more binding, comparable within an allelic series)"
same,binding signal,PAX4 [2],"11.7 upbm affinity estimate (log intensity, higher = more binding, comparable within an allelic series)"
same,binding signal,PAX4 [3],"12.3 upbm affinity estimate (log intensity, higher = more binding, comparable within an allelic series)"
same,binding signal,MSX2 [22],"12 upbm affinity estimate (log intensity, higher = more binding, comparable within an allelic series)"
same,binding signal,ALX1 [23],"11.3 upbm affinity estimate (log intensity, higher = more binding, comparable within an allelic series)"
same,binding signal,ALX3 [4],"8.4 upbm affinity estimate (log intensity, higher = more binding, comparable within an allelic series)"
same,binding signal,PAX4 [5],"12.2 upbm affinity estimate (log intensity, higher = more binding, comparable within an allelic series)"
same,binding signal,SHOX [6],"9.08 upbm affinity estimate (log intensity, higher = more binding, comparable within an allelic series)"
same,binding signal,ALX1 [24],"10.9 upbm affinity estimate (log intensity, higher = more binding, comparable within an allelic series)"
same,binding signal,PAX4 [7],"10.5 upbm affinity estimate (log intensity, higher = more binding, comparable within an allelic series)"
same,binding signal,MSX2 [25],"13.3 upbm affinity estimate (log intensity, higher = more binding, comparable within an allelic series)"
same,binding signal,ALX3 [8],"12.2 upbm affinity estimate (log intensity, higher = more binding, comparable within an allelic series)"
same,binding signal,PAX4 [9],"11 upbm affinity estimate (log intensity, higher = more binding, comparable within an allelic series)"
same,binding signal,ALX3 [10],"10.1 upbm affinity estimate (log intensity, higher = more binding, comparable within an allelic series)"
same,binding signal,ALX3 [11],"9.54 upbm affinity estimate (log intensity, higher = more binding, comparable within an allelic series)"
same,binding signal,MSX2 [26],"12.9 upbm affinity estimate (log intensity, higher = more binding, comparable within an allelic series)"
same,binding signal,PAX4 [12],"11 upbm affinity estimate (log intensity, higher = more binding, comparable within an allelic series)"
same,binding signal,ALX1 [27],"12 upbm affinity estimate (log intensity, higher = more binding, comparable within an allelic series)"
same,binding signal,ALX3 [13],"8.51 upbm affinity estimate (log intensity, higher = more binding, comparable within an allelic series)"

# Reference: paper PMC11006913
